High-throughput results from PubChem.
A selection: hits, their analogues and other compounds. The true share with any hit is near 1.3%.
Phagocytosis inh: macrophage phagocytosis inhibition; J774A.1 macrophage IgG-bead phagocytosis, imaging; inhibition, % at 5 µM; hit rate 0.07% among 110,000;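 active means inhibition above the mean of the plate negative controls plus 5 SD, cut at about 13% in these data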;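 further: phagocytic index as fraction of beads internalized from green versus red external bead signal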
MRP-1 activ: activators of MRP-1; AID 799; viability increase, % at 10 µM; hit rate 0.61% among 140,000; H69AR cells + doxorubicin, viability rescue, CellTiter-Glo;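 active means viability gain under doxorubicin at or above a set limit, the compound median plus 3 SD, cut at about 4.7% in these data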;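 further: MRP-1 overexpressing cells given doxorubicin 25 µM after compound pretreatment; 18-22 h compound pretreatment then 72 h with doxorubicin before readout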
SDO1 yeast rescue: compounds rescuing growth of sdo1-depleted yeast, bone marrow failure model; S. cerevisiae sdo1-depleted JHY4D growth rescue, OD600 30 h; active compounds read high; pdr5 snq2 efflux-pump mutant strain; z-score at 10 µM; hit rate 0.21% among 140,000;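 active means z-score above 3 at both the 24 hr and the 30 hr optical density reads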
Mac1 fbg enh: increases human CD11b/CD18 adhesion to fibrinogen. P05107+P11215. activation, % at 10 µM. hit rate 0.07% among 93,000. K562 CD11b/CD18 adhesion to fibrinogen, ATPlite luminescence;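 active means 10 µM primary screen giving 50% or more activity, confirmed by 40% or more on retest at that dose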
Target sequence (P05107 whole entry, looked up, other chains not shown): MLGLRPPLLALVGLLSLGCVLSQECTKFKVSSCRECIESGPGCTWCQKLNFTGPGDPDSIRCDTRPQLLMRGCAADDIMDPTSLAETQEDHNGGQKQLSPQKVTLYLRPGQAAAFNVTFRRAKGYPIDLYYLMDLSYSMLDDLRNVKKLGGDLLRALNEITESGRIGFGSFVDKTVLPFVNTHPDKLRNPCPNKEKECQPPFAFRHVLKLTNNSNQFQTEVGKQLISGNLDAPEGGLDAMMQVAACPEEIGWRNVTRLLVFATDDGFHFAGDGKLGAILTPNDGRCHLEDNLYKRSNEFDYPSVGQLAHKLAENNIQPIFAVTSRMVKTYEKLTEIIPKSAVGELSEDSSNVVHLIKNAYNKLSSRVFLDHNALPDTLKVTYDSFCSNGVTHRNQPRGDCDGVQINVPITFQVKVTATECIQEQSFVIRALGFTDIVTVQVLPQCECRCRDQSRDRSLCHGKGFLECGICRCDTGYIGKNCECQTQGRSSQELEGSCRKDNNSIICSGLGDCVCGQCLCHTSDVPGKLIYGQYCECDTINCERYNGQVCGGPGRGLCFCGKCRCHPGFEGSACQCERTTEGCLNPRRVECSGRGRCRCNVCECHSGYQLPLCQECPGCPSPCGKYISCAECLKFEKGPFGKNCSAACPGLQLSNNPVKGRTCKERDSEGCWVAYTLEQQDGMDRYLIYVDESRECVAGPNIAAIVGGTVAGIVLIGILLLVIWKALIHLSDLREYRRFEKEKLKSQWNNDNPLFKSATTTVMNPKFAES
MRP resist rev: compounds reversing MRP-mediated drug resistance | H69AR cells + 2 uM doxorubicin, CellTiter-Glo, 72 h | differential viability (reversal), % at 10 µM | hit rate 0.04% among 85,000;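 active means viability drop by adding the cancer drug above about 55%, with treated viability meeting a 40% cutoff, limit read from the data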;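 further: larger differential means the compound sensitizes cells more to doxorubicin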
CD11b adhes inh: CD11b/CD18-fibrinogen binding inhibition. P05107+P11215. K562 CD11b/CD18 adhesion to fibrinogen, ATPlite luminescence; Mn2+ added to activate the integrin. inhibition, % at 10 µM. hit rate 0.54% among 93,000. AID 1497;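 active means primary inhibition of 50% or more at 10 µM, then 40% or more on retest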
Of the large screens only hits and unclear results are named; the others gave an inactive call.

N#CCSc1n[nH]c2nc3c(c(=O)n12)C1(CCCC1)Cc1ccccc1-3	MRP-1 activ 5.0, CD11b adhes inh 78
CN1CCN(c2nc(-c3ccccn3)nc3ccccc23)CC1	MRP resist rev 68 (no result: Phagocytosis inh)
CN(C)CCSc1nnc2[nH]c3ccccc3c2n1	none (no result: Mac1 fbg enh, MRP resist rev, CD11b adhes inh)
COc1ccc(S(=O)(=O)Nc2cc(Sc3ncn[nH]3)c(O)c3ccccc23)cc1	CD11b adhes inh 90 (no result: MRP resist rev)
CCOc1ccc(-c2nc(C#N)c(NCC(C)C)o2)cc1	MRP-1 activ 6.8
O=S1(=O)CC(O)C(Nc2ccccc2)C1 (configuration not stated)	none
CCOC(=O)c1cc(C)n(Cc2cccc(OC)c2OC)c1C	CD11b adhes inh 56
O=C1NC(=S)SC1=C1CCCCCC1	CD11b adhes inh 59 (no result: Phagocytosis inh)
CC1CCN(C(=O)CCc2ccc(S(=O)(=O)NC(C)(C)C)cc2)CC1	none
Cc1cc(C)cc(C(=O)NCC(=O)OCC(=O)N(C)C2CCS(=O)(=O)C2)c1 (configuration not stated)	none (no result: Mac1 fbg enh, MRP resist rev, CD11b adhes inh)
O=C(COc1ccccc1)Nc1nnc(-c2ccc(Cl)s2)o1	none
CCNc1nc(CN2CCCCC2)nc2scc(-c3ccccc3)c12	CD11b adhes inh 78.3 (no result: MRP resist rev)
CC(C)c1ccc(C(=O)CSc2ncn[nH]2)cc1	MRP-1 activ 6.6
COc1ccc(S(=O)(=O)N=C2C=C(C)C(=O)C(C)=C2)cc1	CD11b adhes inh 89 (no result: MRP resist rev)
O=C(CSc1nnc(Cn2nnc3ccccc32)o1)N(Cc1ccc(F)cc1)c1ccccc1	CD11b adhes inh 102
N=C(N)SCc1ccccn1	MRP-1 activ 6.3 (no result: Mac1 fbg enh, MRP resist rev, CD11b adhes inh)
O=C(NNC(=O)c1cccnc1)Nc1cccc2ccccc12	MRP-1 activ 5.7 (no result: Phagocytosis inh, Mac1 fbg enh, MRP resist rev, CD11b adhes inh)
CCC(C)C(NC(=O)c1ccccc1NC(=O)c1ccco1)C(=O)NC1CCCCC1 (configuration not stated)	none
CCOC(=O)N1CCN(c2ccc(O)cc2)CC1	CD11b adhes inh 54 (no result: MRP resist rev)
Nc1nncn1C(=O)CCCOc1ccc(Cl)cc1Cl	none
O=[N+]([O-])c1cc(-c2nnc(Nc3ccccc3)c3ccccc23)ccc1N1CCOCC1	none (no result: Phagocytosis inh, MRP resist rev)
COc1ccc(Br)cc1/C(C)=N/NC1=NCCN1	CD11b adhes inh 74
COc1ccc(CNc2nc3c(c(=O)n(Cc4ccc(Cl)cc4)c(=O)n3C)n2C)cc1	MRP-1 activ 5.5
COc1ccc(C(CC(=O)O)NS(=O)(=O)c2ccc(C)cc2)cc1 (configuration not stated)	CD11b adhes inh 51.3
CCC(Sc1nc(C)cc(C)n1)C(=O)NC1=NN=C(c2ccc(C)cc2)CS1 (configuration not stated)	none (no result: MRP resist rev)
COc1ccccc1/C=C/C=N/n1c(C2CCCCC2)n[nH]c1=S	MRP-1 activ 4.8 (no result: MRP resist rev)
Cc1cc(C)c2nc(C(F)(F)F)nc(NCCCN3CCOCC3)c2c1	none
CNC(=O)COC(=O)c1cc(F)c(F)cc1Cl	none
CCCCc1ccc(NC(=O)c2c(C)noc2C)cc1	MRP-1 activ 8.7
COc1ccc(S(=O)(=O)NCCSC(C)(C)C)cc1	none
COC(=O)CSc1nnnn1-c1cccc2ccccc12	none
Cn1c2c(c(O)c(-c3ccccc3)c1=O)C(=O)CC(C)(C)C2	none (no result: Mac1 fbg enh, MRP resist rev, CD11b adhes inh)
O=C(c1ccc(CNc2c(N3CCCC3)c(=O)c2=O)cc1)N1CCc2ccccc2C1	none
COc1c(Cl)cc(C(=O)Nc2ccccc2C(=O)O)cc1Cl	none (no result: Phagocytosis inh, Mac1 fbg enh, MRP resist rev, CD11b adhes inh)
COc1ccc(Cc2nnc(NC(=O)c3c(-c4ccccc4)noc3C)s2)cc1OC	MRP-1 activ 9.5
Cc1ccc(OCCCCn2cnc3ccccc32)c(C)c1	CD11b adhes inh 86
Cc1ccc(C2CC(C(F)(F)F)n3nc(C(=O)NCc4c(C)nn(C)c4C)c(Cl)c3N2)cc1 (configuration not stated)	MRP-1 activ 6.4 (no result: MRP resist rev)
Cn1ccnc1-c1nc2ccccc2[nH]c1=O	MRP resist rev 81.9 (no result: Phagocytosis inh, Mac1 fbg enh, CD11b adhes inh)
Cn1c[n+](C)cc1-c1ccc(/C(N)=N/O)cc1	none (no result: Mac1 fbg enh, MRP resist rev, CD11b adhes inh)
CCCn1c(SCC(=O)Nc2cccc(C)n2)nnc1-c1ccco1	none
COc1ccccc1-c1cc(C(=O)NC(C)c2ccccc2)no1 (configuration not stated)	MRP-1 activ 5.1
CC(/C=N/NC(=O)c1nn(C)c(C)c1Br)=C\c1ccccc1	MRP-1 activ 7.7 (no result: Mac1 fbg enh, MRP resist rev, CD11b adhes inh)
CC(=O)OCC(=O)[C@@]1(O)[C@H](C)C[C@H]2[C@@H]3CCC4=CC(=O)C=C[C@]4(C)[C@@]3(F)[C@@H](O)C[C@@]21C	MRP-1 activ 10.2 (no result: Phagocytosis inh, Mac1 fbg enh, CD11b adhes inh)
Cc1cccc(N2CCN(C(=O)Cc3ccc(Br)cc3)CC2)c1C	MRP-1 activ 7.9
COc1cccc(C2C(C(=O)Nc3nc4ccccc4s3)=C(C)NC3=C2C(=O)CC(C)(C)C3)c1OC (configuration not stated)	MRP-1 activ 7.9 (no result: MRP resist rev)
CCOc1ccc(C(=O)Nc2cccc(-c3nc4cccnc4o3)c2)cc1Cl	Mac1 fbg enh 55.1 (no result: MRP resist rev)
COc1ccc(CSC2=NCCN2)cc1Cl	MRP-1 activ 9.7
CC(=O)c1ccc(NS(=O)(=O)c2cccc(C)c2)cc1	none
O=C(Oc1ccc(OC(=O)c2ccco2)c(S(=O)(=O)c2ccc(Cl)cc2)c1)c1ccco1	none (no result: Mac1 fbg enh, MRP resist rev, CD11b adhes inh)
Cc1ccc(C)c(N2CCN(C(=O)Cc3ccc(-n4c(=O)[nH]c5ccsc5c4=O)cc3)CC2)c1	MRP-1 activ 9.6 (no result: Mac1 fbg enh, MRP resist rev, CD11b adhes inh)
Cc1cc(C)c(S(=O)(=O)NCc2ccncc2)c(C)c1	CD11b adhes inh 83
O=C(CSc1nnc(COc2ccc(Cl)cc2)o1)N1c2ccccc2CCc2ccccc21	none
CCOC(=O)c1sc(-c2ccccc2)cc1NC(=O)Nc1ccccc1	MRP-1 activ 6.0 (no result: MRP resist rev)
Cc1nn(C)c(C(=O)NC2C3CC4CC(C3)CC2C4)c1Cl (configuration not stated)	none (no result: Mac1 fbg enh, MRP resist rev, CD11b adhes inh)
Cc1ccc(S(=O)(=O)NCC(=O)OC(C)C(=O)Nc2ncc(Cl)cc2Cl)cc1 (configuration not stated)	none (no result: Phagocytosis inh, Mac1 fbg enh, CD11b adhes inh)
C=C1Cn2c(nnc2-c2ccc(Cl)cc2)S1	none
O=C(CSc1ncn[nH]1)NCCC(c1ccccc1)c1ccccc1	MRP-1 activ 9.8
COc1cc(Cl)c(S(=O)(=O)NCc2ccccn2)cc1Cl	none (no result: Phagocytosis inh)
Clc1ccc(OCc2nc(-c3ccccn3)n[nH]2)cc1	none
O=C1[C@@H]2[C@H](Cc3ccc(O)cc3)N[C@]3(C(=O)Nc4ccccc43)[C@@H]2C(=O)N1c1ccc(F)cc1	MRP-1 activ 5.7
CC(C)Cn1c2c(c(O)c(C(=O)Nc3ccc(F)cc3)c1=O)CCCC2	MRP-1 activ 6.3
C/C(=N/O)c1ccc2c(c1)OCCOCCOc1cc(/C(C)=N/O)ccc1OCCOCCO2	none (no result: Mac1 fbg enh, MRP resist rev, CD11b adhes inh)
